Screening data deposited in PubChem by Broad Institute.
Only a sample is shown.
aSyn 5UTR act – Activators via SNCA 5'UTR binding, MLPCN | alpha-synuclein 5'UTR reporter, activators screen | hit rate 7.1% among 300,000 | activity score, % (tested at 7.5 µM), hits read low; in the data active = activity score below about -60%
Active calls of the source: *.

What do the screens show for `N#Cc1ccccc1COc1ccc(/C=C/C(=O)O)cc1`?
aSyn 5UTR act: 71

How did CNC(=O)c1c(Cl)cnn1-c1ccc(C)cc1 do in these assays?
aSyn 5UTR act: -151*

How did O=C(Nc1ccc(O)cc1)c1cc2n(n1)C(C(F)(F)F)CC(c1ccco1)N2 (stereo not given) do in these assays?
aSyn 5UTR act: -66*

Results for CC(C)NC(=O)CSc1nc(-c2ccccc2)cs1 ?
aSyn 5UTR act: -160*

What do the screens show for `c1ccc2oc(NC3=NCN(CC4CCCO4)CN3)nc2c1` (stereo not given)?
aSyn 5UTR act: -94*

Results for CCn1c(C)cc(C=C2C(=O)c3ccccc3C2=O)c1C ?
aSyn 5UTR act: -92*

How did COCCCNC(=O)/C=C/c1ccc(Cl)cc1Cl do in these assays?
aSyn 5UTR act: -85*

What do the screens show for `Cc1[nH]n(-c2ccccc2)c(=O)c1N=Nc1cccc([N+](=O)[O-])c1`?
aSyn 5UTR act: -71*

What do the screens show for `Cc1ccc(C(=O)N/N=C/c2cn(Cc3ccccc3)c3ccccc23)cn1`?
aSyn 5UTR act: 64

Results for CCC(=O)C1CCCN(C(=O)c2ccc3nc(-c4cccc(OC)c4)oc3c2)C1 (stereo not given) ?
aSyn 5UTR act: -85*

What do the screens show for `O=[N+]([O-])c1nn(-c2ccc3c(c2)OCCO3)n(O)c1=NC1CCCC1`?
aSyn 5UTR act: -108*

How did Cc1ccc(C(=O)CCNc2ccc(Br)cc2)o1 do in these assays?
aSyn 5UTR act: -99*

How did COc1ccccc1Nc1nc(NCCO)nc(N)c1[N+](=O)[O-] do in these assays?
aSyn 5UTR act: 61

How did COc1ccccc1N=C1NC(=O)/C(=C/c2ccc(N(C)C)cc2)S1 do in these assays?
aSyn 5UTR act: -194*

What do the screens show for `Cc1ccc(OC(=O)c2ccc3nc(C)sc3c2)cc1`?
aSyn 5UTR act: -76*

Results for c1ccc(-c2nccc(-c3ccc4c(c3)OCO4)n2)cc1 ?
aSyn 5UTR act: -105*

Results for O=[N+]([O-])C(/C=C(\Cl)[N+](=O)[O-])=C(N1CCCCC1)N1CCCCC1 ?
aSyn 5UTR act: -69*

Results for Cc1[nH]c2ccccc2c(=O)c1C(=O)/C=C/c1ccccc1 ?
aSyn 5UTR act: -281*

What do the screens show for `O=C(CCS(=O)(=O)c1ccccc1)N1CCN(c2ccccc2)CC1`?
aSyn 5UTR act: -78*

What do the screens show for `Nc1c(C(=O)Nc2cccc(F)c2)nnn1-c1cccc(C(F)(F)F)c1`?
aSyn 5UTR act: -155*

What do the screens show for `Cc1ccccc1NC1=C/C(=N\S(=O)(=O)c2ccc(C(=O)O)cc2)c2ccccc2C1=O`?
aSyn 5UTR act: -69*

How did COc1cc(CC(=O)OCC(=O)c2ccc3c(c2)OCCO3)cc(OC)c1OC do in these assays?
aSyn 5UTR act: 100

How did C/C(=N\NC(=O)c1ccccc1)c1cccc(Br)c1 do in these assays?
aSyn 5UTR act: -110*

What do the screens show for `Cc1ncsc1C(=O)Nc1nc2c(s1)CCCC2`?
aSyn 5UTR act: -159*

What do the screens show for `Cc1cccc(C(=O)OCC(=O)c2ccc3c(c2)OCO3)c1O`?
aSyn 5UTR act: -153*

How did CNC(=O)c1ccc(-c2ccc(F)cc2)s1 do in these assays?
aSyn 5UTR act: -101*

Results for Cc1ccc(-c2nc3ccc(NS(=O)(=O)c4ccccc4)cc3[nH]2)o1 ?
aSyn 5UTR act: -174*

How did COc1ccc(C(=O)NCCC2=CCCCC2)cc1OC1CCN(C(C)C)CC1 do in these assays?
aSyn 5UTR act: -74*

Results for COC(=O)Cn1ncc2c(C)n(Cc3ccccc3)c(C)c2c1=O ?
aSyn 5UTR act: -123*

Results for O=C(N/N=C/c1sc2ccccc2c1O)c1ccccc1 ?
aSyn 5UTR act: 82

How did Cc1nnc(N/N=C\c2ccc(-c3ccccc3[N+](=O)[O-])o2)n1N do in these assays?
aSyn 5UTR act: -75*

Results for O=C(N/N=C1\CCCCc2ccccc21)c1ccccn1 ?
aSyn 5UTR act: -92*

What do the screens show for `CCc1ccc(-c2csc(NC(=O)C3=NN(c4ccccc4)C(=O)CC3)n2)cc1`?
aSyn 5UTR act: -97*

How did Cc1ccc(N=Cc2sccc2C)cc1C do in these assays?
aSyn 5UTR act: -111*

What do the screens show for `CC1=NN(c2ccccc2)C(=O)/C1=C\C=C\c1ccccc1`?
aSyn 5UTR act: -127*

Results for Cc1cc(NC(=O)c2ccc([N+](=O)[O-])cc2)no1 ?
aSyn 5UTR act: -130*

Results for O=C(NCCCn1ccnc1)Nc1ccc2c(c1)OCO2 ?
aSyn 5UTR act: -107*

How did Cc1ccc(N=Nc2ccc(N)cc2C)c(S(N)(=O)=O)c1 do in these assays?
aSyn 5UTR act: -80*

How did CCOC(=O)/C(C#N)=C1/C=CN(c2ccc(C)cc2)C=N1 do in these assays?
aSyn 5UTR act: -97*

How did Cc1ccc(OC(=O)NC2CCS(=O)(=O)C2)cc1C (stereo not given) do in these assays?
aSyn 5UTR act: -122*

What do the screens show for `O=C(NNC(=O)C1CC2CCC1C2)c1sc2ccccc2c1Cl` (stereo not given)?
aSyn 5UTR act: -112*

Results for CN(C(=O)C1CCC(=O)N(Cc2cccc(F)c2)C1)C1CCCCC1 (stereo not given) ?
aSyn 5UTR act: -126*

Results for C/C(=N\NC(=O)c1c(Cl)c(C)nn1C)c1cccc(NC(=O)COc2ccc(Cl)cc2)c1 ?
aSyn 5UTR act: -100*

Results for O=c1cccc2n1Cc1cc3ccccc3nc1-2 ?
aSyn 5UTR act: -152*

How did Cc1ccc(COc2ccccc2C(=S)N2CCCC2)cc1 do in these assays?
aSyn 5UTR act: -76*

Results for CC(C)(C)c1ccc(C(=O)Nc2ncn[nH]2)cc1 ?
aSyn 5UTR act: -134*

What do the screens show for `O=C(NC(=S)Nc1cccc(O)c1)c1ccco1`?
aSyn 5UTR act: -131*

What do the screens show for `O=C(NCCc1nnc2ccccn12)c1cccs1`?
aSyn 5UTR act: -67*

Results for FC(F)(F)c1cc(-c2ccccn2)nc2cc(-c3ccccc3)nn12 ?
aSyn 5UTR act: -78*

What do the screens show for `CS(=O)(=O)c1ccccc1C(=O)Nc1ccc(-c2nc3ccccc3o2)cc1`?
aSyn 5UTR act: -185*

How did Cc1ccc(C(=O)NCCc2c[nH]c3ccccc23)s1 do in these assays?
aSyn 5UTR act: -178*

How did Cc1sc(NC(=O)c2ccccc2F)c(CN2CCCCC2C)c1C (stereo not given) do in these assays?
aSyn 5UTR act: -296*

What do the screens show for `Cc1ccc(NC(=O)O/N=C/c2ccc(N(C)C)cc2)cc1`?
aSyn 5UTR act: -71*

What do the screens show for `c1ccc(-c2nc(-c3ccco3)cs2)nc1`?
aSyn 5UTR act: -183*

What do the screens show for `Cc1ccc(-c2cc(C(=O)NCC3CCCO3)no2)cc1` (stereo not given)?
aSyn 5UTR act: -76*

What do the screens show for `Cn1c(SCc2ccccc2Cl)nnc1-c1cnccn1`?
aSyn 5UTR act: -92*

How did O=c1[nH]c(/C(Cl)=C/c2cccc(F)c2)nc2cc(C(F)(F)F)ccc12 do in these assays?
aSyn 5UTR act: -162*

How did N#Cc1cn(-c2ccccc2)nc1-c1ccco1 do in these assays?
aSyn 5UTR act: -147*

Results for Cc1nc2c(-c3ccccc3)cnn2c(N2CCOCC2)c1C ?
aSyn 5UTR act: -191*

Results for CCc1ccc(O)c(-c2cc(C(=O)Nc3cccnc3)[nH]n2)c1 ?
aSyn 5UTR act: -162*

What do the screens show for `CCC(=O)Nc1ccc2c(c1)C(=O)c1ccccc1C2=O`?
aSyn 5UTR act: -245*

How did Cc1ccc(-c2csc(NC(=S)NC(=O)c3cc4ccccc4o3)n2)cc1 do in these assays?
aSyn 5UTR act: -66*

How did CC(/C=N/NC(=O)c1cccs1)=C\c1ccccc1 do in these assays?
aSyn 5UTR act: -99*

Results for COc1ccccc1N1CCN(C(=O)CSc2ccccc2)CC1 ?
aSyn 5UTR act: -82*

Results for O=C(CCCOc1ccccc1)Nc1nc2ccccc2[nH]1 ?
aSyn 5UTR act: -115*

How did CCc1ccc(C(=O)N/N=C(\C)c2ccncc2)s1 do in these assays?
aSyn 5UTR act: -93*
